Test results reported in PubChem BioAssay (NCATS).
Activity calls are given as the source filed them. No rule for the calls is given here.

Test: qHTS assay for small molecule activators of the human pregnane X receptor (PXR) signaling pathway (AID 720659)
Conditions: DPX-2 HepG2 CYP3A4-luciferase, 24 h; series mostly up to 92.3 µM

Row | Structure (SMILES) | outcome
1 | NC(N)=O | inactive
2 | CC(C)O | inactive
3 | OCC(O)CO | inactive
4 | OCc1ccccc1 | inactive
5 | NCCN | inactive
6 | CC1=CCC2CC1C2(C)C (centres undefined) | inactive
7 | CC(C)[C@@H]1CC[C@@H](C)C[C@H]1O | inactive
8 | Nc1nccs1 | inactive
9 | OCl | inactive
